In paper PMC5540273 (PLoS ONE, 2017) one finds Kd data, which are given here for eight molecules.

The test system of test [1] is TYK2(JH2domain-pseudokinase).
A further test has as its system T1, VEGFR2.
T1 construct: gene KDR
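Further: kd values determined as follow-up on hits from a single-replicate KINOMEscan panel screen.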

For the molecule `CN(C)c1cc(-c2ccc3c(N)n[nH]c3c2)nc(N)n1` [GSK2219329], the Kd with TXK was more than 10 µM.
Consider `O=C(NCCNc1ccnc(Nc2ccc(F)cc2)n1)Nc1ccc2c(c1)OCO2` [GSK1379882], for which the Kd in the test with TXK is more than 10 µM.
The molecule `Nc1n[nH]c2ncc(-c3ccccc3)cc12` [SB-517081] returned a Kd in test [1] of 0.95 µM.
`COc1cc(OC)cc(-c2cc3cnc(N)nc3nc2NC(=O)NC(C)(C)C)c1` displayed a Kd in the test on TYRO3 of more than 10 µM.
Regarding `COc1ccc(-c2coc3ccc(-c4nnc(SCc5cccc(C#N)c5)o4)cc23)cc1`, the equilibrium dissociation constant (Kd) in the test with ULK3 is more than 10 µM.
As for `COc1cc2nccc(Nc3ccc(OCc4ccc(NC(C)=O)cc4)cc3)c2cc1OC.Cl` [GW440135], the Kd in the test with VEGFR2 came out at 0.053 µM.
As to `CN1C(=O)C(Nc2cc(Cl)c(O)c(Cl)c2)=C(c2ccc(Cl)cc2)C1=O` [SB-404321], the Kd in the test with VRK2 was more than 10 µM.
For `OCCCNc1nccc(-c2c(-c3cccc(C(F)(F)F)c3)nn3cc(C(F)(F)F)ccc23)n1` [GW630813], the Kd in the test with WNK4 was more than 10 µM.

By Kd is commonly meant the concentration at which binding is half-saturated. Low readings indicate tighter binding, high ones weaker binding.
